Most compounds without a hit are left out; they make up all but 0.49% or so of the library.
Tb PGK inh: inhibitors of T. brucei phosphoglycerate kinase | P07378 | PGK/GAPDH coupled, Kinase-Glo luminescence, 60 min | Potency, µM (highest dose often 57.5 µM), usual class: inhibitors | 380,000 tested, 0.043% active; also: nearly all actives have a fitted effect of over 60% in size
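Luminescent ATP detection (Kinase-Glo Plus) follows a 60-minute room-temperature incubation, with wells lacking PGK as controls. Buffer: 100 mM TEA (pH 7.6), 5 mM MgCl2, 0.01% Tween-20. Coupling enzyme GAPDH (100 nM final) supplies unstable 1,3-BPG in-well.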
Vif-APOBEC3G blk: Vif-A3G binding inhibition; 410,000 tested, 0.076% active; Potency, µM (top dose mostly 46.1 µM), actives largely listed as inhibitors; Q9HC16; AID 602310; HeLa A3G-eYFP + Vif (tagged APOBEC3G with the HIV-1 protein that degrades it), YFP fluorescence, overnight; also: nearly all actives have a fitted effect of over 60% in size
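HeLa cells stably expressing Vif and C-terminally eYFP-tagged A3G, seeded overnight at 37 deg C, then exposed to compound by pintool overnight at 37 deg C. Rise in yellow fluorescence (Ex 488/Em 500-530, Acumen) marks blocked Vif-driven A3G degradation.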
IDH1 R132H inh: inhibitors of human mutant IDH1 R132H; IDH1-R132H enzyme, NADPH consumption, diaphorase/resazurin fluorescence; Potency, µM (series often up to 76.6 µM), most hits filed as inhibitors; 390,000 tested, 0.093% active; O75874; also: nearly all actives have a fitted effect of over 65% in size
Target sequence (O75874 whole entry R132H, stated change not applied): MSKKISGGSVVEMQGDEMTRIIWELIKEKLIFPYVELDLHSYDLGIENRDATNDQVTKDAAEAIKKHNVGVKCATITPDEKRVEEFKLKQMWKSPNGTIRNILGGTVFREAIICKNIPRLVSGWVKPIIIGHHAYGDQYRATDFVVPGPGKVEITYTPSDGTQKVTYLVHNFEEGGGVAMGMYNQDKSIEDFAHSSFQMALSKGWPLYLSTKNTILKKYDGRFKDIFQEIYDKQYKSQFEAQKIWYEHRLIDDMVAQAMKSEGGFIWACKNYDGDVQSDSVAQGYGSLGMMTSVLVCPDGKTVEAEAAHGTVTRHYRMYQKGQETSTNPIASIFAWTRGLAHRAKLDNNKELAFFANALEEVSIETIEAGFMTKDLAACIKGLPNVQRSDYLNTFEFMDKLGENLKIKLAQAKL
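IDH1-R132H (0.5 ug/mL dispensed) in pH 7.5 Tris buffer was preincubated 30 min with compound, then given a substrate mix of 0.016 mM NADPH and 2 mM alpha-KG for 80 min at room temperature; remaining NADPH was read by diaphorase/resazurin fluorescence.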
Pin1 inh: blocks the human prolyl isomerase Pin1 | Q13526 | Pin1 FP peptide displacement, HiFluor488, 10 min | Potency, µM (doses to about 115 µM), most hits filed as inhibitors | 390,000 tested, 0.009% active | AID 504891; active = well fitted inhibition curve with a large enough effect in the polarisation, with a control signal flat, not every such curve was filed as active; inconclusive = small, poorly fitted or top-dose-only effect, or effect the other way, or a change in a side signal; inactive = no such curve, though single readings can be large or run the other way; the % refers to the polarisation
LDHA block: LDHA (human) enzyme inhibition; P00338; activity change, % (values are at about 110 or 230 µM); 480,000 tested, 0.15% active; purified LDHA, NADH/diaphorase-resazurin fluorescence; stronger effect = lower value; AID 1347041; in the data active = activity change below about -30%; inconclusive = mostly about -25% to -30%
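LDH5 2 nM; NADH 0.06 mM, pyruvate 0.2 mM; 200 mM Tris pH 7.4, EDTA, Tween-20; 5 min RT. Detection: diaphorase 0.133 mg/mL + resazurin 37 µM, fluorescence ex540/em590 at 0 and 20 min; normalized to enzyme-free and DMSO wells.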
Vif-A3F inh: inhibitors of Vif-A3F interaction. HeLa A3F-eYFP + Vif (tagged APOBEC3F with the HIV-1 protein that degrades it), YFP fluorescence increase. 390,000 tested, 0.2% active. Potency, µM (series often up to 46.1 µM); also: nearly all actives have a fitted effect of over 65% in size
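Fluorescence increase (Ex 488/Em 500-530) after overnight compound treatment at 37 deg C flags inhibition of Vif-driven A3F-eYFP loss in stable HeLa A3F-eYFP/Vif cells seeded overnight beforehand.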
Hits are given with their value; n = inactive; u = inconclusive; x = no result given; ! = not confirmed by another sample. Unless noted, calls follow the shape of the dose curve; as a rule, active = well fitted curve in the direction sought with a large enough effect; inconclusive = small, poorly fitted or top-dose-only effect, or another doubt; inactive = no such curve, though single readings can be large; an effect the other way counts as inactive or inconclusive.

SMILES	Tb PGK inh	Vif-APOBEC3G blk	IDH1 R132H inh	Pin1 inh	LDHA block	Vif-A3F inh
NCC(=O)c1ccc(Cl)c(Cl)c1	x	n	x	x	-31.3	x
CCn1cc(C(=O)Cn2c(C)nc3ccccc32)c2ccccc21	x	x	x	x	n	x
O=C(c1cn(Cc2ccccc2)c2ccccc12)N1CCC1	x	x	x	x	n	x
CCOc1ccccc1NC(=O)c1cn(C)c2ccccc12	x	x	x	x	n	x
Cc1noc(C)c1COc1ccc(CC(=O)N(CCC#N)CCN2CCOCC2)cc1	x	x	x	x	n	x
CCN(CC)c1ccc(C=C2C(=O)N(C)C(=S)N(C)C2=O)o1	n	u	n	u	n	n
CC(C)C1c2cccn2-c2ccccc2CN1C(=O)Nc1ccccc1F (configuration not stated)	x	x	x	x	n	x
CN1C(=O)C(=Cc2ccccc2OCc2ccc(C(=O)O)cc2)C(=O)N(C)C1=O	n	n	n	n	-34.7	n
O=C1NC(=O)N(Cc2ccc(F)cc2)C(=O)/C1=C\c1ccc([N+](=O)[O-])s1	n	n	n	10µM	n	n
CN1C(=O)C(=Cc2ccccc2OCCOc2ccc([N+](=O)[O-])cc2)C(=O)N(C)C1=O	n	n	n	n	n	n
NCC(=O)c1ccc2ccccc2c1	x	n	x	x	n	x
COc1ccccc1C=C1C(=O)NC(=S)NC1=O	n	n	n	n	-56.7	n
O=[N+]([O-])c1ccc(N2CCC(O)CC2)c2ccncc12	x	x	x	x	n	x
CCCCn1c(O)c(/C=C2/C=CC=N2)c(=O)[nH]c1=O	n	10µM	n	n	n	u
CCOC(=O)C1=C(N)Oc2c(c(=O)oc3ccccc23)C12C(=O)Nc1ccc(Cl)cc12 (configuration not stated)	x	x	x	x	n	x
CCN(CC)c1ccc(N=Cc2c(O)n(-c3ccccc3)c(=O)[nH]c2=O)cc1	n	n	n	u	n	n
CCN(CC)c1ccc(/C=C2\C(=O)NC(=S)N(c3ccc(OC)cc3OC)C2=O)o1	n	n	n	u	n	11.2µM
C=C1C(O)(c2ccccc2)C2CC[N+]1(C)CC2 (configuration not stated)	x	n	n	n	-37.5	n
O=C1NC(=O)N(c2ccc3c(c2)OCO3)C(=O)/C1=C/c1ccc(N2CCCCC2)o1	n	u	n	u	n	22.4µM
O=c1[nH]c(=O)n(Cc2ccccc2Cl)c(O)c1/C=C1/C=CC=N1	n	u	n	n	n	8.91µM
CCN1C(=O)/C(=C/c2ccc(N(CC)CC)cc2OC)C(=O)NC1=S	n	n	n	u	n	7.94µM
CCN(CC)c1ccc(N=Cc2c(O)n(Cc3ccccc3)c(=O)[nH]c2=O)cc1	n	u	n	u	n	7.94µM!
Cc1cccc2[nH]cc(C3=CCN(C(C)C(=O)NC4CC4)CC3)c12 (configuration not stated)	x	x	x	x	n	x
Cc1cccc(CN2CCCC(C(=O)c3cccc(OC(C)C)c3)C2)n1 (configuration not stated)	x	n	n	n	n	22.4µM
Cc1cc(/C=C2\C(=O)NC(=O)N(c3cccc(F)c3)C2=O)c(C)n1-c1cc(C(=O)O)cc(C(=O)O)c1	u	n	n	u	n	n
SMILES	Tb PGK inh	Vif-APOBEC3G blk	IDH1 R132H inh	Pin1 inh	LDHA block	Vif-A3F inh
CSC(C)C(=O)NC(C)Cc1ccc(Br)cc1 (configuration not stated)	x	x	x	x	n	x
Clc1cc(CNC2CN3CCC2CC3)cc(Cl)c1OCc1ccccc1 (configuration not stated)	x	x	x	x	n	x
COc1ccc(N2C(=O)/C(=C/c3ccc(N(C)C)o3)C(=O)NC2=S)cc1	n	n	n	u	n	u
O=c1c2ccccc2nc(/C=C/c2ccc(O)cc2)n1-c1ccc(O)cc1	n	u	u	u	n	u
CN1C(=O)C(=Cc2ccc(N3CCCCC3)o2)C(=O)N(C)C1=S	n	u	n	u	n	3.98µM
O=C(/C=C/c1ccc2c(c1)OCO2)c1c(O)n(CCc2ccccc2)c(=O)[nH]c1=O	n	n	n	u	n	u
O=C1NC(=S)N(c2ccccc2)C(=O)/C1=C/c1ccco1	7.94µM	n	n	u	n	n

Screens from PubChem.
